# PubChem BioAssay (EPA / NIEHS)
# The source made the active and inactive calls. The calls were made as follows: active = hit-call score of the fitted dose curve at least 0.9, where 1 is the maximum; inactive = score below 0.9.
# Assay: ATG_TCF_b_cat_CIS: Attagene CIS-FACTORIAL HepG2 Assay for human T-Cell-Factor with beta-catenin (TCF/b-cat) (AID 2282965)
# Conditions: HepG2 TCF/beta-catenin cis-reporter transcription, actives raise or lower the signal
# Method: ATG_CIS is a cell-based, multiplexed-readout assay that uses HepG2, a human liver cell line, with measurements taken at 24 hours after chemical dosing in a 24-well plate.ATG_TCF_b_cat_CIS is one of 52 assay component(s) measured or calculated from the ATG_CIS assay. It is designed to make measurements of mRNA induction, a form of inducible reporter, as detected with fluorescence intensity signals by Reverse transcription polymerase chain reaction (RT-PCR) and Capillary electrophoresis technology.Data from the assay component ATG_TCF_b_cat_CIS was analyzed into 1 assay endpoint. This assay endpoint, ATG_TCF_b_cat_CIS, was analyzed with bidirectional fitting relative to DMSO as the negative control and baseline of activity. Using a type of inducible reporter, measures of mRNA for gain or loss-of-signal activity can be used to understand the reporter gene at the transcription factor-level as they relate to the gene TCF7 and TCF7L2 and LEF1 and TCF7L1. Furthermore, this assay endpoint can be referred to as a primary readout, because this assay has produced multiple assay endpoints where this one serves a reporter gene function. To generalize the intended target to other relatable targets, this assay endpoint is annotated to the dna binding intended target family, where the subfamily is HMG box protein.
# Human liver HepG2 cells are transiently transfected with multiple reporter transcription units (MRTUs) in 6-well plates using FuGene 6 reagent (Roche; 3 ml FuGene/1 mg DNA). The MRTU constructs are regulated by a cis-regulating element (promoter). […] A major difference between the CIS and TRANS system is that in CIS activities of endogenous TFs are measured, whereas the TRANS assay evaluates changes in activities of exogenous, chimeric NR-Gal4 proteins. […] At the end of 24 hour incubation, total RNA was isolated using TriZol reagent (Invitrogen). The isolated RNA is then reverse-transcribed using oligo(dT) primer and Mo-MLV reverse transcriptase (Invitrogen) with DNAse I (Ambion) treatment for 30 min. The one-tenth of the produced cDNA was amplified by PCR using Taq DNA polymerase (Invitrogen) and two reporter sequence-specific primers. The PCR products were fluorescently labeled by primer extension with 6-arboxyfluorescein (6-FAM) 5'-labeled reporter sequence-specific primer (2 min at 95 C, 20 s at 68 C and 10 min at 72 C) and these products were digested with 5U of HpaI (New England Biolabs) for 2h at 37 C. The fragments were purified using Qiaquick PCR columns (Qiagen), analyzed on an ABI 3130xL genetic analyzer (Applied Biosystems) with peak positions identified by using a set of X-rhodamine (ROX)-labeled MapMarker1000 molecular weight standards (BioVentures). The raw capillary electrophoresis data was processed using Attagraph software (Attagene).
Compound,outcome,AC50
FC(F)(F)C(F)(F)C(F)(F)CC1CO1 (stereo not given),inactive,–
O=S(=O)(O)CCC(F)(F)C(F)(F)C(F)(F)C(F)(F)C(F)(F)C(F)(F)C(F)(F)C(F)(F)F,inactive,–
C[C@]12CC[C@H]3C(=CCc4cc(O)ccc43)[C@@H]1CCC2=O,inactive,–
CC(C)(C)C(=O)C1C(=O)c2ccccc2C1=O,inactive,–
O=C(c1ccccc1)c1ccc(Cl)cc1,inactive,–
OCCCCC(F)(F)C(F)(F)C(F)(F)C(F)(F)F,inactive,–
CN(C(=O)C(F)(F)C(F)(F)C(F)(F)F)[Si](C)(C)C,inactive,–
OC(O)C(F)(F)C(F)(F)F,inactive,–
O=S(=O)(OCC(F)(F)F)C(F)(F)C(F)(F)C(F)(F)C(F)(F)F,–,104 µM (active)
CCOCN(C(=O)CS(=O)(=O)O)c1c(C)cccc1CC,inactive,–
CCC/C=C/CO,inactive,–
O=C(O)CCC(F)(F)C(F)(F)C(F)(F)C(F)(F)C(F)(F)C(F)(F)C(F)(F)F,–,150 µM (active)
CC(C)C(=O)OCc1ccccc1,inactive,–
CC(C)OC(=O)COc1ccc(Cl)cc1Cl,inactive,–
O=C1C=CC(=O)N1c1ccccc1,inactive,–
O=C(O)C(F)(F)C(F)(F)C(F)(F)OC(F)(C(F)(F)F)C(F)(F)F,–,285 µM (active)
FC(F)(F)C(F)(F)C(F)(F)C(F)(F)C(F)(F)C(F)(F)C(F)(F)CCI,inactive,–
Cc1ccc2c(c1)OCC(=O)CO2,inactive,–
CC(=O)C=O,inactive,–
O=C(c1ccccc1)c1ccc(O)cc1O,inactive,–

Compound,outcome,AC50
OCC1CCCO1 (stereo not given),inactive,–
CSc1ccc(Cl)cc1,inactive,–
OCCCc1cccnc1,inactive,–
CO[Si](CCCOCC1CO1)(OC)OC (stereo not given),inactive,–
CCOC(=O)C1CC(=O)C(=C(O)C2CC2)C(=O)C1 (stereo not given),inactive,–
COCCC(=O)OC,inactive,–
CCCCCCCCCCCCCCCCC,inactive,–
NC(=O)C(F)(F)C(F)(F)C(F)(F)C(F)(F)C(N)=O,inactive,–
CCn1c2ccccc2c2ccccc21,inactive,–
CCC(=O)OC(C)c1ccccc1 (stereo not given),inactive,–
OCCC(O)CO (stereo not given),inactive,–
CC(=O)CCC(C)C,inactive,–
CN(N=O)C(=O)N[C@@H]1[C@@H](O)[C@H](O)[C@@H](CO)O[C@@H]1O,inactive,–
N#Cc1ccccc1O,inactive,–
O=S(=O)(Cl)C(F)(F)C(F)(F)C(F)(F)C(F)(F)C(F)(F)C(F)(F)C(F)(F)C(F)(F)F,inactive,–
c1ccc(C[P+](c2ccccc2)(c2ccccc2)c2ccccc2)cc1,inactive,–
CCCC(=O)OCC(COC(=O)CCC)OC(=O)CCC,–,64 µM (active)
Brc1ccccn1,inactive,–
C=C(C)C(=O)OCC(F)(F)C(F)(F)C(F)(F)C(F)F,inactive,–
CCCCCCCCCCCCC[N+](C)(C)Cc1ccccc1,inactive,–
